# Shown are actives, neighbours in structure and some others; about 1.5% of the full set was active somewhere.
# GLD-1 RNA inh: GLD-1/TGE RNA complex disruptors, primary screen, biochemical, fluorescence polarization; purified GLD-1 + fluorescein TGE RNA; inhibition, % at 5.96 µM; hit rate 0.44% among 320,000;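 active = percent inhibition above a per-plate cutoff, the plate mean of test compounds plus 3 SD, cut at about 30% in these data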;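 note: 0% = DMSO wells with GLD-1 and probe and 100% = wells lacking GLD-1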
# EBV gp42 inh: Epstein-Barr virus gp42 inhibitors, primary screen, biochemical, uHTS, fluorescence polarization; hit rate 0.42% among 220,000; Fluorescence polarization binding assay, mP read-out; inhibition, % (tested at 21.74 µM); AID 1085, 2008; Glycoprotein 42 (Epstein-Barr virus (strain AG876)), Q1HVG2; in the data active = inhibition above about 50%
# BCLXL inh: inhibitors of human Bcl-xL, primary screen, biochemical, fluorescence polarization, HTS; AID 2129, 2009; GST-Bcl-xL / FITC-Bim BH3 peptide fluorescence polarization; hit rate 0.7% among 320,000; Bcl-2-like protein 1 (Homo sapiens), Q07817; inhibition, % at 10.9 µM;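 active = inhibition above the mean of all tested compounds plus 3 SD, cutoff set per campaign, cut at about 30% in these data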;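 note: 0% = DMSO wells and 100% = unlabeled Bim-BH3 peptide competitor; inhibitors lower millipolarization by displacing the labeled peptide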
# eLon inh: inhibitors of E. coli Lon protease, primary screen, biochemical, fluorescence polarization; purified E. coli Lon protease; inhibition, % at 7.94 µM; P0A9M0; hit rate 0.42% among 360,000; in the data active = inhibition above about 13%, passing the limit was not always enough;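 note: 0% = enzyme with probe and DMSO and 100% = no enzyme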
# Target sequence (P0A9M0 whole entry, looked up): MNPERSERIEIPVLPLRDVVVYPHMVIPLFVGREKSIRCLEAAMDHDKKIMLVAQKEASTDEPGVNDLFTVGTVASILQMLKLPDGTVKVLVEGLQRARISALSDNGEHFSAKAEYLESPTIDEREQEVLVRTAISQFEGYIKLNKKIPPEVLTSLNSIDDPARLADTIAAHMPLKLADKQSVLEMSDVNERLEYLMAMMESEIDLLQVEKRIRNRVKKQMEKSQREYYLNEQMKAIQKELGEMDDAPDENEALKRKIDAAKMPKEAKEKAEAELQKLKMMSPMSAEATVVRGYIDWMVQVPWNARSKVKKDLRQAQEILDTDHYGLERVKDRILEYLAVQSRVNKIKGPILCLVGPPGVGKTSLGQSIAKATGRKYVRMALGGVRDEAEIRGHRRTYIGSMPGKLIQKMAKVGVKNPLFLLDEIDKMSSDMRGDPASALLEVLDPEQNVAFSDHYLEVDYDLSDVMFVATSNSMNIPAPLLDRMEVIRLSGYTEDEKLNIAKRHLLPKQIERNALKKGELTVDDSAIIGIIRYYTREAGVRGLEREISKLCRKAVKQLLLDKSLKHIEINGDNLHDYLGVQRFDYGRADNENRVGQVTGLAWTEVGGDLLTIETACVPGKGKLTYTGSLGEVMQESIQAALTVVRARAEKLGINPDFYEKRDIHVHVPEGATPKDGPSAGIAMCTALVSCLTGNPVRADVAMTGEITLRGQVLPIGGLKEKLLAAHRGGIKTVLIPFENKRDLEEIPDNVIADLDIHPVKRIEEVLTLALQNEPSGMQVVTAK
# MCL1-BIM inh: inhibitors of MCL1 binding to BIM-BH3, primary screen, biochemical, fluorescence polarization; GST-MCL1 / FITC-Bim-BH3 fluorescence polarization; Induced myeloid leukemia cell differentiation protein Mcl-1 (Homo sapiens), Q07820; AID 2057, 2009; inhibition, % at 10.9 µM; hit rate 0.68% among 320,000;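 active = inhibition above the mean inhibition of all tested compounds plus 3 SD, set per campaign, cut at about 40% in these data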;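 note: 0% = DMSO wells and 100% = unlabeled Bim-BH3 peptide control; higher means more loss of mP so more displacement of Bim peptide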
# MEX-5 binding: MEX-5 zinc finger RNA-binding disruptors – biochemical, C. elegans, fluorescence polarization, MLPCN library, primary screen; AID 1832, 2009; activity score (negative = inhibition of binding), % at 10 µM; MEX-5/FITC-TCR2 RNA binding; hits give low values; hit rate 0.38% among 300,000;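 active = inhibition past about -25% in most replicates, and total fluorescence under double the plate's negative control median, limit read from the data; inconclusive = replicates evenly split on the limit, or fluorescence at least double controls; inactive = too little inhibition in most replicates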;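 note: 0% = DMSO and -100% = 5 µM competing unlabeled TCR2 RNA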
# * = called active by the depositor; i = inactive; ? = inconclusive; . = no result given; + = active, no number.
SMILES,GLD-1 RNA inh,EBV gp42 inh,BCLXL inh,eLon inh,MCL1-BIM inh,MEX-5 binding
CCN(CC)c1ccc(/C=C(\C#N)C(=O)c2ccc(Br)cc2)cc1,63*,+,52*,i,45*,-16
CCCC(=O)Nc1ccc2nc(SCC(=O)N3CCCC3)sc2c1,-1,3,0,4,7,0
O=C(NCCN1CCCCC1)Nc1cccc(F)c1,1,.,3,-7,15,0
NC(=O)c1ccc(N=Nc2c(O)c3ccccc3[nH]c2=O)cc1,3,65*,6,.,2,-4
Cc1nc2c3ccccc3nc(NNC(=O)CCC(=O)NC(C)C)n2n1,1,0,5,-6,5,-42*
CCCCNC(=O)C1Cc2cc(S(=O)(=O)N3CCCC3)ccc2N1C(C)=O (stereo unspecified),2,.,0,-2,2,-1
Cc1ccc(C)c(OCCC(=O)OC(C)C(=O)Nc2c(C)n(C)n(-c3ccccc3)c2=O)c1 (stereo unspecified),-2,.,0,-7,1,5
Cc1cc(NS(=O)(=O)c2ccc(Nc3nc(-c4sc(N)nc4C)cs3)cc2)no1,11,-8,9,-4,12,-29*
COc1ccc(/C=C/C(=O)N2CCN(c3ccccn3)CC2)c2ccccc12,0,-6,3,11,2,0
FC(F)(F)c1cc(C(F)(F)F)c2ccc(N3CCOCC3)nc2n1,-4,.,5,-1,4,-3
C/C(=N/NC(=O)CN1CCN(S(=O)(=O)c2ccc(C)cc2)CC1)c1ccco1,4,-3,0,2,3,2
COc1ccc(-c2ccc(/C=N/N3C(=O)C4C5C=CC(C6CC56)C4C3=O)o2)c([N+](=O)[O-])c1 (stereo unspecified),20,5,31*,4,39,2
COc1ccc(N2C(=O)C(Cl)=C(Nc3ccccc3O)C2=O)cc1,3,-17,13,-2,19,-34*
O=C(NC1CCCCC1)C(c1ccccc1)N(Cc1cccnc1)C(=O)c1csnn1 (stereo unspecified),2,.,6,-8,5,-1
Cc1coc(NC(=O)CSc2nc(-c3ccc(Cl)cc3)cc(C(F)(F)F)c2C#N)n1,6,-35,45*,-5,40*,-4
Cc1c(C#N)c2ncnc(-c3ccccc3)c2n1-c1ccccc1,7,60*,7,6,8,1
O=C(N/N=C/c1ccc(OCC(=O)N2CCOCC2)cc1)c1ccccc1Cl,-6,-11,4,-6,11,3
Nc1ccccc1C(O)(Cc1ccccc1)c1ccccc1 (stereo unspecified),2,.,4,-5,3,-2
COc1ccccc1N1CCN(/N=C/c2cccc(Cl)c2)CC1,4,.,33*,1,-5,1
CCC1CCCCN1Cc1c(O)ccc2c(=O)c(-c3ccccc3)coc12 (stereo unspecified),-46,.,1,-3,-3,3
CCCn1c(N)c(NCCN2CCOCC2)c(=O)[nH]c1=O,28,25,33*,9,25,-31*
COc1ccc(C(CC(=O)NC(C)c2ccc(-c3ccccc3)cc2)NC(C)=O)cc1 (stereo unspecified),-5,.,0,-1,5,0
Cc1ccc(C(=O)OCc2nc3ccsc3c(=O)[nH]2)o1,5,.,2,-11,5,-3
COC(=O)C1=C(O)/C(=C\c2cc(C)n(-c3ccccc3C)c2C)N=C1C,27,17,42*,-7,44*,1
CC1=C/C(=C(/c2cc(C)c(O)c(Br)c2)c2ccccc2S(=O)(=O)O)C=C(Br)C1=O,19,.,41*,20,43*,-21
SMILES,GLD-1 RNA inh,EBV gp42 inh,BCLXL inh,eLon inh,MCL1-BIM inh,MEX-5 binding
CC(=O)c1cc(NC(=O)c2cccc(C(F)(F)F)c2)c(=O)oc1/C=C/N(C)C,-72,-164,-44,-62,-85,-36*
CC(=O)N(Cc1ccccc1)c1ncc2c(n1)c(=O)c(C#N)c1ccccn12,18,32,34*,-5,45*,-8
CCOCCCNC1=C(Cl)C(=O)c2ccccc2C1=O,-1,-30,34*,-7,33,-4
C[n+]1cccc2ccc3c(c21)OC(N)=C(C#N)C3c1ccccc1 (stereo unspecified),6,-48,-10,10,-15,2
O=C(O)c1cc(O)c2c(c1)[C@H]([C@H]1c3cc(C(=O)O)cc(O)c3C(=O)c3c(O[C@@H]4O[C@H](CO)[C@@H](O)[C@H](O)[C@H]4O)cccc31)c1cccc(OC3O[C@H](CO)[C@@H](O)[C@H](O)[C@H]3O)c1C2=O (stereo partly specified),29,.,94*,3,110*,-98*
COc1ccc(C2NC3=C(CCC3)C3(C#N)C(OC)(OC)N=C(N)C23C#N)cc1 (stereo unspecified),20,3,31*,-3,32,-18
Oc1oc(-c2ccccc2)nc1/C=N/c1nccs1,2,-26,8,-9,2,-9
CC(C)(C)CNC(=O)c1cccc2c1C(=O)c1ccc(N3CCCC3)cc1S2(=O)=O,32*,.,.,-50,.,.
N#Cc1c2ccc(OCC(=O)NCc3ccco3)cc2n2ccccc12,5,.,8,1,7,0
Cn1c(SCC(=O)Nc2ccc3nc(SCC(=O)N4CCCC4)sc3c2)nnc1-c1ccccc1,0,83*,11,.,29,2
O=S(=O)(c1ccc(NC(=S)N/N=C/c2c3ccccc3cc3ccccc23)cc1)N1CCOCC1,-6,63*,5,-28,-57,-2
O=C(NCCc1c[nH]c2ccccc12)C(=O)NCC1OCCCN1S(=O)(=O)c1cc(F)ccc1F (stereo unspecified),-2,-11,2,-6,-9,-1
OC[C@@H]1CN(Cc2cccs2)C[C@H](n2cnc3c(NC4CCC4)ncnc32)O1,.,.,.,3,.,.
CCCCc1ccc(/C=C2/C(=O)ON=C2c2ccccc2)s1,3,2,4,-5,6,-3
CCCn1c(=C(C#N)C#N)s/c(=C2\C=Cc3ccccc3N2CC)c1=O,.,53*,.,-1,.,.
Cc1cccc(NC(=O)Nc2c(C)n(C)n(-c3ccccc3)c2=O)c1,-1,.,4,3,-3,-2
CCOC(=O)C1(Cc2cccc(Cl)c2)CCCN(C(=O)c2cc(C)on2)C1 (stereo unspecified),.,.,.,4,.,0
